# Results as given in PubChem BioAssay.
# Several values for one entry are separate records, joined by “and”; a condition that tells them apart may be missing. Identical values can stand only once. Activity calls are given as the source filed them.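 The calls were made as follows: active = inhibition at or above 50% relative to wild type and mutant plate controls; inactive = inhibition below 50%.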
# Assay: inhibitors of Chlamydomonas gravitaxis, primary screen, whole organism, Chlamydomonas reinhardtii, WT vs cilia-less mutant, absorbance, 96-well (AID 463189);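 also: 0% = wild type cc124 cells in DMSO and 100% = ciliumless bld1 mutant cells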
# Details: OD600 absorbance, 2 days, at 10 µM, hits give high values
row,Compound,inhibition
1,COc1cc(/C=C(\C#N)C(=O)c2ccc(O)c(O)c2)cc(I)c1O,7.26% (inactive)
2,NC(Cc1cccc(-c2ccccc2CP(=O)(O)O)c1)C(=O)O (centres undefined),-2% (inactive)
3,CCCNC(C)C(=O)Nc1ccccc1C (centres undefined),6.52% (inactive)
4,CC(C(=O)O)c1cccc(C(=O)c2ccccc2)c1 (centres undefined),-4.65% (inactive)
5,COc1ccccc1N1CCN(CCCNc2c(C)c(=O)n(C)c(=O)n2C)CC1,5.61% (inactive)
6,CC(C)(C)NCC(O)COc1cccc2[nH]c(=O)[nH]c12 (centres undefined),3.61% (inactive)
7,COC(=O)C(C)(N)Cc1ccc(O)cc1 (centres undefined),9.13% (inactive)
8,CN[C@H](CC(=O)O)C(=O)O,6.26% (inactive)
9,CCc1cccc(N(C)C(N)=Nc2cccc3ccccc23)c1,-1.11% (inactive)
10,CC(C)NCC(O)c1ccc(O)c(O)c1 (centres undefined),-5.24% (inactive) and 12.5% (inactive)
11,C#CC(N)CCC(=O)O (centres undefined),-0.038% (inactive)
12,CC(=O)Oc1ccccc1C(=O)O,-5.84% (inactive)
13,CN1CCc2cc(NC(=O)Nc3cccnc3)ccc21,8.14% (inactive)
14,O=C(O)c1cc(=O)c2ccc(Cl)cc2[nH]1,4.9% (inactive)
15,c1cnc(N2CCN(Cc3ccc4c(c3)OCO4)CC2)nc1,0.952% (inactive)
16,N[C@@H](COP(=O)(O)O)C(=O)O,2.62% (inactive)
17,CN1CCN(c2nc3cc(C(F)(F)F)ccc3n3cccc23)CC1,10.9% (inactive)
18,O=C(O)CC1CCCc2ccccc2C1O (centres undefined),4.59% (inactive)
19,CCN1/C(=C/C(C)=O)Sc2ccc(OC)cc21,9.38% (inactive)
20,COc1ccccc1N1CCN(CCN(C(=O)c2ccc(I)cc2)c2ccccn2)CC1,-3.47% (inactive)

row,Compound,inhibition
1,C[C@H]1O[C@@H](n2cc(F)c(=O)[nH]c2=O)[C@H](O)[C@@H]1O,2.48% (inactive)
2,Nc1ccc(S(=O)(=O)Nc2ccnn2-c2ccccc2)cc1,-0.772% (inactive)
3,CC(=O)N[C@H](C(=O)O)C(C)(C)SN=O,3.53% (inactive)
4,COC(=O)[C@@H](N)Cc1ccc(O)c(O)c1,-3.44% (inactive)
5,O=C(c1ccccc1)c1ccc2n1CCC2C(=O)O (centres undefined),-6.13% (inactive)
6,N.N.N.N.N.N.N.N.N.N.N.N.N.N.O.O.[Cl-].[Cl-].[Cl-].[Cl-].[Cl-].[Cl-].[Ru+4].[Ru+5].[Ru+5],97.5% (active)
7,Cn1cc(C2=C(c3ccc(Cl)cc3Cl)C(=O)NC2=O)c2ccccc21,-0.155% (inactive)
8,CC[N+](CC)(CC)CCOc1cccc(OCC[N+](CC)(CC)CC)c1OCC[N+](CC)(CC)CC,3.26% (inactive)
9,COc1ccccc1N1CCN(CCCNc2cc(=O)n(C)c(=O)n2C)CC1,9.94% (inactive)
10,Oc1cc(O)c2c(c1)O[C@H](c1ccc(O)c(O)c1)[C@@H](O)C2,2.87% (inactive)
11,CCN(CC)CCOC(=O)c1ccc(N)cc1,-0.871% (inactive)
12,CCN(CC)CCCC(C)Nc1ccnc2cc(Cl)ccc12 (centres undefined),0.95% (inactive)
13,Nc1ncnc2c1ncn2[C@@H]1O[C@H](CO)[C@H](O)C1O (some centres undefined),5.53% (inactive)
14,C[C@@]1(C2CCCC2)Cc2cc(OCC(=O)O)c(Cl)c(Cl)c2C1=O,5.71% (inactive)
15,CC(=O)NCCc1c[nH]c2ccc(O)cc12,-4.58% (inactive)
16,CCCCCCCCCCCCCCC[C@H](O)[C@H](N)CO,38.7% (inactive)
17,CC(C)C(=O)c1c(C(C)C)nn2ccccc12,52.8% (active)
18,Clc1ccccc1C(c1ccccc1)(c1ccccc1)n1ccnc1,96% (active)
19,COc1cc2c(CCNC(C)=O)c[nH]c2cc1Cl,4.11% (inactive)
